Screen size: about 69,000 compounds; about 8,600 (12%) showed an effect of 50% or more. Only a selection was taken, and strong results are over-represented in it overall.
test system: Plasmodium berghei; assay: Screen against P. berghei liver stage (PbLuc), transformed with Luciferase, at 10uM; format: functional, HepG2; details: tested at 10 uM

SMILES | INHIBITION [%]
O=C1CCN(C(=O)NCCCc2ccc(Cl)cc2Cl)CCN1 | -12.1
CNC(=O)[C@@H]1[C@@H](c2ccccc2)CN2CCN(Cc3cccs3)C[C@H]12 | 41.1
O=C(CN1CCCC(Cn2cncn2)C1)NCc1ccccc1F (centres undefined) | 19.4
Cc1ccccc1-c1noc(CN2CCn3c(nnc3C3CC3)C2)n1 | 55.9
O=S(=O)(NCCCN1CCCC1)c1cc(F)cc(F)c1 | 71.3
Cc1ccc(C(=O)N2C[C@@H]3COC[C@]3(COc3cccnc3)C2)cn1 | 23.9
Cc1ccc(C(NCC(=O)N2CCNC(=O)C2)c2ccccc2)cc1 (centres undefined) | 29.4
Cc1[nH]c2ccc(CNC(=O)c3ccc(CN4CCCC4)o3)cc2c1C | 40.3
CSCC(C)(O)CNS(=O)(=O)c1ccc(F)cc1 (centres undefined) | 12.3
CNc1oc(-c2cc(S(=O)(=O)N3CCCCCC3)c(C)o2)nc1C#N | 39.5
Cc1noc(C)c1CCC(=O)N1CCCC(n2cccn2)C1 (centres undefined) | 37.4
Cc1cc(CNC2CCCN(Cc3noc(C4CC4)n3)C2)on1 (centres undefined) | 46.2
CCOCCN1CCC=C(C2c3nc[nH]c3CCN2C(C)=O)C1 (centres undefined) | 36.6
Cc1nc(C)c(C(=O)Nc2cccc(CN3CCC(CO)CC3)c2)o1 | 61.8
CC(=O)c1cccc(S(=O)(=O)NCc2cccnc2N(C)C)c1 | 42
O=c1[nH][nH]c2cn(-c3ccc(F)cc3)c(=O)n12 | 26.6
COc1cc(N2CCCC(c3nccn3CCN(C)C)C2)nc(N)n1 (centres undefined) | -40.3
CN1CCC(c2cccc(NCc3ccncc3)n2)CC1 | -2.09
Cc1csc(N2CCN(CC(=O)Nc3cccnc3)CC2C)n1 (centres undefined) | 11.9
Cc1cc(N2CCN(C(=O)c3cnn(C(C)C)c3)CC2)nc(N)n1 | -2.73
COc1ccc(CNCC(O)c2cccc(O)c2)cc1Br (centres undefined) | 14.5
Cc1c(CN2CCCC(n3c(=O)oc4ccccc43)C2)cnn1C (centres undefined) | 35.75
CC(C)Oc1ncc(C(=O)N2CCCC(C(=O)O)C2)cc1Cl (centres undefined) | 23.3
Cc1nc(COC[C@@H]2CC[C@H]3[C@H](CCN3c3ncccn3)O2)cs1 | 46.6
CC(=O)N1CCC2(CC1)CN(C)CC[C@H]2C(F)(F)F | -22.1
COCCN1CCC(Nc2ccc(C#N)cc2F)CC1 | 21.7

SMILES | INHIBITION [%]
COc1ccc(CN2C[C@@H]3COC[C@]3(COc3cccnc3)C2)cc1 | 24
Cc1cn[nH]c1C1CCCCN1C(=O)CCc1ccc(F)cc1 (centres undefined) | 2.6
CCn1ccnc1CN1CCCN(C(=O)c2cnc(C)cn2)CC1 | -4.16
CC(=O)c1cc(Br)cc(F)c1OCC(=O)NC(C)C | 56.9
CN(C)Cc1cc(C2CCCCN2S(=O)(=O)Cc2ccccc2)nn1C (centres undefined) | 8.12
C1Cc2nc(CCNc3nc(C4CC4)nc4c3CCNCC4)sc2C1 | 64.8
COc1ccc(C(=O)N2CCCS2(=O)=O)cc1OC | 5.03
Cc1occc1C(=O)N1C[C@@H]2CCCO[C@@H]2[C@H](NS(C)(=O)=O)C1 | 43
CNc1snc(C)c1C(=O)N1CCCC(n2ccnc2)C1 (centres undefined) | 33.8
COC[C@]1(O)CCN(C2CCN(c3ccc(Cl)cc3)CC2)CC1(C)C | 29.4
CC(C)(C)c1cc(NC(=O)CN2CCCC2Cn2cccn2)on1 (centres undefined) | 53
COc1ccc(C[C@H]2CN(Cc3ccoc3)CC[C@@H]2OC)cc1 | 58.3
COc1cc(C)nc(N2CCN(C(=O)CSC)CC2)n1 | -64.85
O=C(C1=CCCC1)N1C[C@@H]2COC[C@]2(COc2ncccc2F)C1 | 16.8
CS(=O)(=O)NC1CCN(Cc2ccc(OCc3ccccn3)cc2)CC1 | -1.83
CC(C)c1nc(C2CCCN2CCS(C)(=O)=O)no1 (centres undefined) | 31.5
CCc1nccn1C1CCCN(C(=O)c2cnn3cccnc23)C1 (centres undefined) | 55.4
CCOc1cc(F)ccc1NC(=O)NCC(c1cnn(C)c1)N(C)C (centres undefined) | 44.9
CCOC(=O)C1CC2(CCOCC2)N2CCC(=O)N12 (centres undefined) | 20.7
c1coc(CN2CCO[C@H]3[C@@H](OCC4CC4)CC[C@@H]32)c1 | 6.67
O=C(c1cc(C2CC2)on1)N1C[C@H]2CC[C@](O)(c3ccccc3F)[C@H]2C1 | 53.45
CC(CS(C)(=O)=O)N(C(=O)CCc1cccc(F)c1)C1CC1 (centres undefined) | -35
COc1cc(C2c3c(n[nH]c3C)N=C3COC(=O)C32)cc(Br)c1O (centres undefined) | 62.3
Cc1ccccc1-n1cnc(Cl)c1C(=O)O | 24.4
CC(=O)N1CCCC(C(=O)c2cnn(-c3ccc(F)cc3)c2N)C1 (centres undefined) | 24.425
CS(=O)(=O)NCC1CCCCN1Cc1ccccc1C#N (centres undefined) | -27.6

SMILES | INHIBITION [%]
CC(C)c1cc(NCC2(CO)CCCC2)ncn1 | 44.3
c1coc(-c2nnc(CN3CCCC3Cn3cncn3)o2)c1 (centres undefined) | 17.5
CC(C)n1[nH]c(=O)c2c1NC(=O)CC2c1cccc(Br)c1 (centres undefined) | -6.61
CN1CC(C(=O)NCc2cccnc2-n2cccn2)CC1=O (centres undefined) | -37.7
Cc1cc(NC(=O)C(C)NCCn2cccn2)no1 (centres undefined) | 58.9
Cc1cc(NC(=O)CN2C(=O)CC(C)(C)c3ccccc32)no1 | 29.7
N#Cc1cnc2cc(F)cc(F)c2c1NC1CCN(CC(N)=O)CC1 | -71.1
CCn1cnnc1CNC(=O)N1CCN(C(C)C)CC1 | 21.5
COc1ccc(C2=NOC(CC#N)C2)cc1 (centres undefined) | 45.8
CCn1nc(CNC(=O)C2CCCN(CC(N)=O)C2)c2ccccc21 (centres undefined) | 67.2
Cc1ccc(CNCc2nnc3n2CC(C(F)(F)F)CC3)o1 (centres undefined) | 65.9
Cc1ncnc2c1CCN(Cc1nccs1)CC2 | 8.85
Cc1nn(C)c2c(N3CCCC3)nc(C3CC3)nc12 | 34.5
CC(C)COC1CCN(C(=O)c2cc3ccccc3c(=O)[nH]2)CC1 | -1.55
Cc1ccc(N2CCO[C@H]3CN(C(=O)c4cccc(C)n4)C[C@H]32)nn1 | 53
COc1ccc(C(=O)N2CCC(Nc3ccc(C)nn3)CC2)cc1 | 42
CC(C)NC(=O)N1CCC2(CC1)CN(C(=O)NC(C)C)CCO2 | 11.8
CC(Cn1cncn1)NCCN1CCc2ccccc2C1 (centres undefined) | 45.1
Cn1ncc2ccc(C3CCCN(Cc4ccsc4)C3)nc21 (centres undefined) | 33.45
Cc1nn(CC(=O)Nc2ccon2)c(C)c1Br | 40.8
Cc1cc(C)c2c(c1)C(CC(=O)O)C(=O)N2 (centres undefined) | 54.8
CN(Cc1ccco1)C(=O)CN1C(=O)c2cc(Cl)c(Cl)cc2C1=O | 39.2
CCCc1nnc(N[C@H](C)c2ccc(OC)cc2)o1 | 52.8
CC(C)NC(=O)CC1(Cn2cnnn2)CCCCC1 | 35.8
Cc1cc(C(=O)N2CCN(c3nc4c(C)cccc4s3)CC2)no1 | 24.7
COc1ccc(C(=O)NS(=O)(=O)c2cncc(Br)c2)c(OC)c1 | 29.4

SMILES | INHIBITION [%]
Cc1ccc(C(=O)N2C[C@H]3CC[C@@H](C2)N(Cc2ccccc2)C3)cn1 | -13
COC1CN(CCO)S(=O)(=O)c2ccccc21 (centres undefined) | 35.1
COCc1noc(-c2cc(Cl)c3c(c2)OCO3)n1 | -26.1
CCCN1CCN(Cc2cccc(OCC(N)=O)c2)[C@H]2CS(=O)(=O)C[C@H]21 | 36.8
CCc1c(C)sc2c1c(N)nc(=O)n2CCN1CCOCC1 | -39.7
CCCN1CCC(Nc2cc(-c3ccccc3)ccc2OC)CC1 | 78.9
Cc1cnn(C2CN(CC(=O)NCCc3ccccc3)C2)c1 | 27.4
Cc1cccc(C(=O)N2CCC3(CC(C(=O)N(C)C(C)C)=NO3)C2)c1 (centres undefined) | 6.72
CC(=O)c1cccc(OCCCC(=O)N(C)Cc2cccc(O)c2)c1 | 23.5
CCOC(=O)c1cnn(C2CCN(C(=O)CC(C)(C)C)CC2)c1N | -17.4
CCS(=O)(=O)N1CCC2(CC1)CN(c1ccsc1)C(=O)CO2 | 54.4
CN(CC(O)C(F)(F)F)C(=O)Nc1cccc(N2CCCC2)c1 (centres undefined) | -16.4
CSCC(=O)N1CCc2c(cnc(C)c2-c2noc(-c3ccco3)n2)C1 | 33
O=C(O)C1c2nc[nH]c2CCN1Cc1ccccc1-c1ccccc1 (centres undefined) | 12.7
O=C([C@H]1CCCO1)N1CCC2(CC1)Cc1ccccc1CNC2=O | 7.7
CCN1CCC2(CCC1=O)CN(C1CCOCC1)CCN2C (centres undefined) | -10.9
c1ccc(CCCN2CC[C@H](c3nnc(-c4cccnc4)o3)C2)cc1 | 13.5
CC(C)(C)c1cc(NC(=O)CN2CCC(N3CCNC3=O)CC2)on1 | 3.73
O=C(Cc1ccc(F)cc1)N1CCCCC1c1ccn2ccnc2n1 (centres undefined) | 7.39
CCS(=O)(=O)N1C[C@@H]2CN(Cc3cccs3)CCO[C@@H]2C1 | 90.7
CC(C)(O)CN1CCN(C(=O)c2cccn2Cc2cccnc2)CC1 | 34.6
CN(C)C(=O)C1OC2(CCN(C(=O)c3ccoc3)CC2)c2ccccc21 (centres undefined) | 22.2
Cc1sc(Br)cc1S(=O)(=O)NCCCN | 8.08
Fc1ccc(OC2CCN(CCn3cncn3)CC2)cc1 | -5.69
COCCN1CCN(C(C)C(=O)Nc2ccnn2C(C)C)CC1 (centres undefined) | 11.8
COc1c(C)cnc(CN2CCCCC2Cn2nc(C)nc2C)c1C (centres undefined) | 6.14
